Screening results: PubChem, National Center for Advancing Translational Sciences (NCATS)
KB-3-1 cytotox: qHTS assay for MDR1-selective chemotherapeutics: Primary screen using the parental adenocarcinoma cell KB-3-1; Potency, µM (top dose mostly 46.1 µM), usual class: cytotoxic; 400,000 compounds, 1.4% hits; KB-3-1 viability, CellTiter-Glo ATP luminescence, 72 h; note: % is set by controls: 0 for no effect and ±100 for the full control effect; nearly all actives have a fitted effect of over 60% in size
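72 h, 37 °C compound treatment of KB-3-1 parental cells; CellTiter-Glo added, 10 min, luminescence read. Data corrected against DMSO-only plates and normalized before curve fitting.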
KB-V1 MDR tox: qHTS assay for MDR1-selective chemotherapeutics: Primary screen using the drug-selected MDR subline cells KB-V1. KB-V1 MDR cells viability, CellTiter-Glo, 72 h. Potency, µM (doses to about 46.1 µM), most hits filed as cytotoxic. 400,000 compounds, 3.4% hits. AID 1347076, 2019; note: % is set by controls: 0 for no effect and ±100 for the full control effect; nearly all actives have a fitted effect of over 60% in size
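Compound-treated KB-V1 multidrug-resistant cells, 72 h, 37 degrees C; viability by CellTiter-Glo. Fitted qHTS curves give the values.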
HT1080 IDH1KD tx: qHTS for induction of synthetic lethality in tumor cells producing 2HG: qHTS for the HT-1080-IDH1KD cell line; HT-1080 IDH1 knockdown viability, ATP luminescence, 48 h; Potency, µM (highest dose often 46.1 µM), without a hit: at the highest dose activity, negative = toxicity, actives largely listed as cytotoxic; 360,000 compounds, 2% hits; AID 686971, 2013;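 note: 0% = DMSO wells and -100% = cell-free medium wells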
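After a 2 h attachment period, IDH1KD HT-1080 cells took pin-transferred compound for 48 h at 37 °C; ATP-based luminescence after 10 min room-temperature reagent incubation reported viability.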
SW480 rereplic: A quantitative high throughput screen for small molecules that induce DNA re-replication in SW480 colon adenocarcinoma cells. Potency, µM (top dose mostly 46.1 µM), for inactives: at the top dose re-replication activation, most hits filed as activators. 340,000 compounds, 1.8% hits. SW480 DNA re-replication, Hoechst DNA content imaging, 48 h; note: % of control where 0% means no effect; nearly all actives have a fitted effect of over 55% in size
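Image-based DNA-content assay: after two days of treatment, nuclei were labelled with the DNA dye Hoechst and imaged, and hits were compounds raising the count of nuclei showing high fluorescence intensity.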
MCF10A rerep: A quantitative high throughput screen for small molecules that induce DNA re-replication in MCF 10a normal breast cells; MCF 10A DNA re-replication, Hoechst nuclear intensity, 48 h; Potency, µM (highest dose often 46.1 µM), for inactives: at the highest dose activity, positive = re-replication, actives largely listed as activators; 350,000 compounds, 2.9% hits; AID 624296, 2012; note: % of control where 0% means no effect; nearly all actives have a fitted effect of over 50% in size
HT1080-NT tox: qHTS for induction of synthetic lethality in tumor cells producing 2HG: qHTS for the HT-1080-NT fibrosarcoma cell line; HT-1080-NT fibrosarcoma viability, CellTiter-Glo ATP luminescence, 48 h; Potency, µM (highest dose often 46.1 µM), without a hit: top-dose activity, negative = less viability, most hits filed as cytotoxic; 360,000 compounds, 1.6% hits; AID 686970, 2013;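 note: NT is the 2HG producing partner of a matched IDH1 knockdown line; 0% = DMSO-treated cells and -100% = media-only wells without cells; nearly all actives have a fitted effect of over 55% in size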
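Read-out is CellTiter-Glo luminescence after 10 minutes at room temperature, following 48 hours' compound treatment of HT-1080-NT cells (750 cells/well, RPMI, 5% FBS, 37 degrees C).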
Active calls of the source: *; i = inactive; ? = inconclusive; . = no result shown. Only some compounds are listed: those with a hit (about 7.9% of all), similar ones and a draw of the others. Calls come from the whole dose curve; as a rule, active = well fitted curve in the direction sought with a large enough effect; inconclusive = small, poorly fitted or top-dose-only effect, or another doubt; inactive = no such curve, though single readings can be large; an effect the other way counts as inactive or inconclusive. Potency is the fitted concentration of half-maximal effect.

SMILES	KB-3-1 cytotox	KB-V1 MDR tox	HT1080 IDH1KD tx	SW480 rereplic	MCF10A rerep	HT1080-NT tox
C/C(=N\NC(=O)CCCNc1ccc(C)cc1)c1ccccn1	i	6.5µM*	?	?	?	-4%
O=C1NC[C@H](c2ccccc2)OC(=O)[C@H](Cc2ccc(F)cc2)CC/C=C/C[C@H]1CC(=O)N(CCO)Cc1ccccc1	?	?	.	?	?	26µM*
Nc1nc(SCC(=O)NCc2ccco2)[nH]c(=O)c1-c1ccccc1	i	i	14%	?	27%	-3%
COc1ccc(N(CC(=O)Nc2cc(C)on2)S(=O)(=O)c2cc(C)ccc2C)cc1	?	5.8µM*	?	?	23%	?
O=C(C(=O)N1CCN(C(=O)OCc2ccccc2)CC1)c1cccs1	i	i	13%	.	.	23%
CCOc1ccc(NC(=NCc2ccc3c(c2)OCO3)SC2CC(=O)N(c3ccccc3)C2=O)cc1 (centres undefined)	i	i	-30%	1%	?	-25%
COc1ccccc1CNS(=O)(=O)CCNCCc1ccccc1	i	i	-3%	5%	21µM*	-2%
CCOC(=O)c1cccc(NC(=O)CSc2nc3ccccc3c(=O)n2CC)c1	i	2.3µM*	-3%	-8%	4%	19%
CC1=C(C#N)C(c2ccccc2)C2=C(N1)c1ccccc1C2=O (centres undefined)	2.1µM*	3.3µM*	2%	8.2µM*	1.5µM*	?
COc1ccccc1CNC(=O)CCn1cnc2ccccc2c1=O	i	?	.	.	.	.
CC(=O)c1ccc(N2CCN(S(=O)(=O)c3c(C)nc4sc(C)cn4c3=O)CC2)cc1	i	i	.	.	.	.
Cc1ccc(NS(=O)(=O)c2c(C)nc3sc(C)c(C)n3c2=O)cc1F	i	i	.	.	.	.
CC(C)C(=O)NC(c1ccco1)c1c(O)ccc2ccccc12 (centres undefined)	i	i	2%	27%	21µM*	10%
CC(C)(C)C(=O)N1CCN(c2ncnc3scc(-c4ccccc4)c23)CC1	?	15µM*	?	24%	8%	-23%
COc1cccc(-c2cnc(NCc3ccccc3Cl)n2C)c1	i	i	.	.	.	.
Cc1ccc(/C(N)=N/OC(=O)N2CCOCC2)cc1	i	?	18µM*	1%	0%	?
O=C(NC1CCCN(Cc2ccc(Cl)cc2)C1)c1cnc2ccccn2c1=O (centres undefined)	.	.	-17%	1%	11%	-6%
C=CCN=c1scc(-c2ccc3c(c2)NC(=O)CO3)n1/N=C(\C)c1ccccn1	5.2µM*	?	?	-7%	?	?
CCN(CC)c1ccc2c(C)c(Cl)c(=O)oc2c1	i	i	-4%	?	4.1µM*	-12%
O=C(CS(=O)(=O)c1ccccc1)Nc1nc(-c2ccccc2)cs1	i	i	-3%	-3%	-3%	-3%
CCCCN(C(=O)c1ccc([N+](=O)[O-])s1)c1c(N)n(CC(C)C)c(=O)[nH]c1=O	i	i	-13%	13%	10%	-6%
Cc1ccc(Cn2ncc3c(N4CCN(Cc5ccc(Cl)cc5)CC4)ncnc32)cc1	?	2.6µM*	-12%	11%	?	-2%
COc1ccc(CC(N)c2csc(NC(=O)Nc3ccc(OC)cc3)n2)cc1 (centres undefined)	?	i	?	.	.	23µM*
Cc1c(C(C)C)c(=O)n(-c2ccccc2)n1C	.	.	.	-3%	9%	.
COc1cccc(CNC(=O)CN2C(=O)CSc3c2c(C)nn3-c2ccccc2)c1	i	i	.	.	.	.
SMILES	KB-3-1 cytotox	KB-V1 MDR tox	HT1080 IDH1KD tx	SW480 rereplic	MCF10A rerep	HT1080-NT tox
COc1ccc2c(c1)-c1c(ssc1=S)C(C)(C)N2C(=O)CSC1=NCCS1	i	i	-22%	6%	0%	-4%
Cc1ccc(-c2nc3c4ccccc4n(CC(=O)NCc4ccc(F)cc4)c(=O)n3n2)cc1	i	?	.	.	.	.
COc1cccc(CNC(=O)C(CC(C)C)NS(=O)(=O)c2ccc3c(c2)oc(=O)n3C)c1 (centres undefined)	i	i	.	.	.	.
CCCS(=O)(=O)N1CCC(C(=O)NCCCOC)CC1	i	i	25%	-7%	0%	20%
COc1ccc(OC)c2sc(N(Cc3cccnc3)C(=O)c3ccco3)nc12	i	i	.	.	.	.
COc1ccc(C(c2sc3ncnn3c2O)N2CCN(c3ccccc3F)CC2)cc1OC (centres undefined)	2.9µM*	1.6µM*	-5%	-4%	0%	-1%
CC(=O)NCCNc1nc(NCC2CC2)nc2cc(-c3ccccc3)sc12	i	i	?	.	.	?
CC(=O)Nc1ccc(OCC(O)CN2CCN(c3ccc(C)c(Cl)c3)CC2)cc1 (centres undefined)	i	i	-14%	-11%	-5%	-21%
CC(=O)Nc1nonc1NC(=O)CSc1nc2ccccc2o1	i	i	1%	21µM*	-3%	2%
Cc1cccc(N2CCN(C(=O)CCn3c(=S)[nH]c4cc5c(cc4c3=O)OCO5)CC2C)c1 (centres undefined)	i	10µM*	1%	1%	?	-8%
CCOC(=O)N1CCC(Nc2nc3ccccc3nc2NS(=O)(=O)c2ccc(Cl)cc2)CC1	?	15µM*	-7%	9%	0%	-19%
c1ccc(-c2nnnc3ccccc23)cc1	i	i	10%	-10%	-1%	10%
CN(C(=O)c1cccc(NC(=O)Cc2cccc(NC(=O)C3CCN(C(=O)C4CCCCC4)CC3)c2)c1)C1CCC1	i	i	-4%	4%	1.2µM*	-2%
Cc1cnc(NC(=O)c2cc(S(=O)(=O)N(C)C)ccc2N2CCCC2)s1	21µM*	?	-29%	?	6.5µM*	-23%
Cc1ccc(-c2cnc(C3CC3)o2)cc1S(=O)(=O)Nc1ccccc1	7.3µM*	?	?	-5%	?	-26%
COc1ccc(-c2sc3cc(OC)c(OC)cc3c2C#CCO)cc1	i	i	?	3.3µM*	7%	-28%
